Screen size: about 330,000 compounds; about 1,900 (0.58%) were called active.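 How the source made its calls: active means inhibition of aptamer binding above 40%, roughly 3 SD of noise, on plates passing a quality check; inactive means the rest.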 The full list was thinned out, with actives kept by preference.
Target: Beta-adrenergic receptor kinase 1 (Homo sapiens) (UniProt P25098)
Assay: compounds blocking aptamer binding on GRK2 – biochemical, human GRK2, bead flow cytometry, HTS, primary screen (AID 488847);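 further: median bead fluorescence of bound FAM aptamer so fluorescent compounds give negative values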
Conditions: FAM-aptamer displacement from GRK2, at 10 µM, hits give high values

Sequence of Beta-adrenergic receptor kinase 1 (Homo sapiens) (P25098 whole entry, looked up): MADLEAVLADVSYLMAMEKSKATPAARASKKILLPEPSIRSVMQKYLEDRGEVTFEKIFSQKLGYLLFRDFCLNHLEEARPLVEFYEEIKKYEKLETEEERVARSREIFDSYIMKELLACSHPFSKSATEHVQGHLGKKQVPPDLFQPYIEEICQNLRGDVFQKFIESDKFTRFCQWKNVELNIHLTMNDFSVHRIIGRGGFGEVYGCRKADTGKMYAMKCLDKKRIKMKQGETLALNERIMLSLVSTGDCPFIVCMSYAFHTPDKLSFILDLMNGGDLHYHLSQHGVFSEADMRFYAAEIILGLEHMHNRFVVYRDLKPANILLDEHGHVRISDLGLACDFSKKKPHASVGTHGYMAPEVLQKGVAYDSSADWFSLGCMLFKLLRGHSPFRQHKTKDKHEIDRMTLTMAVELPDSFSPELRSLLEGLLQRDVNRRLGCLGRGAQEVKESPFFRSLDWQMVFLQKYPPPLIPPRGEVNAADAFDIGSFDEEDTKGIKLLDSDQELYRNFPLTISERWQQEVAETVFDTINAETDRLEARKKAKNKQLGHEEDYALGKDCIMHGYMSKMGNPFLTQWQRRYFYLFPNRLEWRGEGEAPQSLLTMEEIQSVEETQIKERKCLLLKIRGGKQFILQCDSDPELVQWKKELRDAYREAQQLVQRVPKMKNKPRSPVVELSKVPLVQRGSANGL

Inhibition of aptamer binding, active:
CC[N+](C)(CC)CCC[n+]1c(-c2ccccc2)c2cc(N)ccc2c2ccc(N)cc21 62%
O=C(CCS(=O)(=O)c1ccc(Br)cc1)NCCc1ccc(Cl)cc1 49%
COc1ccc(C(=O)NCCNc2ccc([N+](=O)[O-])cn2)cc1 45%
Cc1ccc(C(CNC(=O)Nc2cccc(C)c2)N2CCN(C)CC2)cc1 (centres undefined) 53%
Cc1cc(C(=O)NC2CCN(Cc3ccccc3)CC2)n[nH]1 50%
O=C(COC(=O)c1ccc(O)cc1O)c1ccc2c(c1)OCCO2 44%
CCN1/C(=C/c2ccc3ccc(C)cc3[n+]2CC)Sc2ccccc21 94%
O=C(NCCCN1CCCCCC1)c1ccc(N2CCCC2=O)cc1 43%
CCC(C)(C(=O)NC1CCCCC1)N(C)C(=O)c1ccc2c(c1)OCO2 (centres undefined) 47%
CC(C)CN(C(=O)c1cccc(S(=O)(=O)N2CCCCC2)c1)C1CCS(=O)(=O)C1 (centres undefined) 92%
CC(=O)N1CC[n+]2c(-c3ccc([N+](=O)[O-])cc3)csc21 92%
CN=C(Nc1cccc(S(=O)(=O)N2CCOCC2)c1)c1ccccc1 79%

Inhibition of aptamer binding, inactive:
CC1(c2cccc([N+](=O)[O-])c2)CC(C)(C)N(C(=O)c2ccccc2)c2ccccc21 (centres undefined) 0%
CCCCN(CC)C(=O)c1ccc2c(c1)OCO2 3%
CC(Sc1cccc[n+]1[O-])C(=O)Nc1cccc(S(=O)(=O)N2CCOCC2)c1 (centres undefined) 1%
COc1cccc(/C=C(/CC(=O)Nc2ccc(N3CCOCC3)cc2)c2nc3ccccc3s2)c1 0%
Cc1ccc(OCC(=O)Oc2ccccc2[N+](=O)[O-])cc1 1%
COc1ccc(Cl)cc1NC(=O)COC(=O)c1ccc(Br)o1 0%
O=C(C1CCC1)N1CCc2cc(S(=O)(=O)NCc3cccnc3)ccc21 0%
Cc1ccc(-n2ncc3c2CC(C)(C)CC3NC(=O)Cc2c(C)noc2C)cc1 (centres undefined) 3%
COc1ccc(Nc2nc(=O)[nH]nc2C)cc1 4%
COC(=O)c1c(C)[nH]c(C)c1-c1ccc([N+](=O)[O-])cc1 0%
COc1ccc(CNC(=O)COc2ccccc2C(=O)c2cnn(-c3ccccc3)c2)cc1OC 1%
CC(=O)N1CCC(C(=O)Nc2nc(-c3ccccc3)ns2)CC1 0%
Cc1cccc(N2C(=O)c3ccc(C(=O)Nc4cccc(C(=O)O)c4)cc3C2=O)c1 0%
Cc1ccc(S(=O)(=O)CCC(=O)OCC(=O)NCCc2ccc(S(N)(=O)=O)cc2)cc1 0%
O=C(CSCc1ccc([N+](=O)[O-])cc1)NCCSCc1ccccc1 0%
Cc1ccc(-c2cc(=O)[nH]c(NCc3ccccc3)n2)cc1 2%
Cc1ccc(C(=O)OCC(=O)N2CC(C)CC(C)C2)cc1S(=O)(=O)N1CCCCC1 (centres undefined) 2%
CCCCn1c(N)c(N(CCC(C)C)C(=O)c2ccc(COc3ccccc3)o2)c(=O)[nH]c1=O 1%
CCOC(=O)c1c(C)[nH]c(C)c1S(=O)(=O)NCCCc1ccco1 0%
C[C@@H](O)c1nc2ccccc2n1N 0%
O=C(Nc1ccccc1-c1nc2ccccc2[nH]c1=O)c1cccs1 1%
COc1ccc(NC(=O)Cn2ncn3c(cc4ccccc43)c2=O)c(OC)c1OC 1%
CCOc1ccc(C(=O)NCCCN2CCCC2=O)cc1 2%
O=C1[C@@H]2C(c3cccnc3)=NO[C@@H]2C(=O)N1c1ccc(Cl)cc1Cl 4%
COC(=O)c1ccc(S(=O)(=O)NCc2ccccc2)n1C 2%
C[C@H](NS(=O)(=O)c1ccc(Cl)cc1)C(=O)OCC(=O)N1CCOCC1 8%
CCOC(=O)c1cc2c(n(-c3ccc(C)cc3)c1=O)CCCC2=O 0%
Cc1ccc(NC(=O)COC(=O)CNC(=O)c2ccc(Cl)cc2Cl)cc1S(=O)(=O)N1CCOCC1 2%
COc1ccccc1NC(=O)C1CCN(C(=O)c2ccc(C(C)(C)C)cc2)CC1 0%
COc1ccc(C2CC(c3ccc([N+](=O)[O-])cc3)=NN2C(C)=O)cc1 (centres undefined) 0%
CCN1CCN(CC(=O)Nc2sc3c(c2C#N)CCC3)CC1 0%
NC(=O)CC(NC(=O)Cc1cccc2ccccc12)c1ccc(NCc2cc(F)ccc2F)c([N+](=O)[O-])c1 (centres undefined) 1%
CC(=O)c1c(C)[nH]c(C(=O)N2CCN(S(=O)(=O)c3ccc(F)c(F)c3)CC2)c1C 1%
COc1ccc(C2=NN(C(=O)CSc3nc(=O)n4ccc(C)cc4n3)C(c3ccc(C)cc3)C2)cc1 (centres undefined) 2%
CCOC(=O)c1cc2c(ccn2C)n1CC(=O)N1CCC(C)CC1 1%
COc1cc(OC)cc(C(=O)Nc2nnc(SCC(=O)NCC3CCCO3)s2)c1 (centres undefined) 0%
CCC(=O)c1ccc(OCC(=O)OCC(=O)N2CCc3ccccc3C2)cc1 3%
CCOc1cc2[nH]c(=S)n(Cc3ccc(C(=O)N4CCN(C)CC4)cc3)c(=O)c2cc1OCC 0%
COc1cccc2c1OCC(C(=O)NCc1ccc(Cl)cc1Cl)=C2 0%
OC(COc1ccc(Br)cc1)CN1CCCC1 (centres undefined) 0%
CC(C)CNC(=S)NNC(=O)c1ccccc1OC(F)F 0%
COC(=O)N/N=C/c1ccc(-c2ccc(Cl)c(Cl)c2)o1 0%
COc1ccc(Cn2c(=S)[nH]c3cc(C(=O)N4CCCCC4)ccc3c2=O)cc1 2%
COc1ccc(S(=O)(=O)N2CN(CCc3ccc(OC)c(OC)c3)c3nc4ccccc4nc32)cc1 3%
O=C(OCC1O[C@@H](OC(=O)c2cc(O)c(O)c(O)c2)[C@@H](OC(=O)c2cc(O)c(O)c(O)c2)[C@@H](OC(=O)c2cc(O)c(O)c(O)c2)[C@@H]1OC(=O)c1cc(O)c(O)c(O)c1)c1cc(O)c(O)c(O)c1 (some centres undefined) 1%
Cc1ccc(CN2C(=O)N/C(=C/c3cc(C)n(-c4ccccn4)c3C)C2=O)cc1 1%
CCC1Oc2ccccc2N(CC(=O)NCCCN2CCN(CC)CC2)C1=O (centres undefined) 0%
